Among the data in PMC11006913 are binding signal values, retold here.

Assay in all cases: PBM; 200 nM protein, PBS
Holding throughout (settings): dsDNA, one strand shown

For assay [1], the target named is T1, VENTX (Homo sapiens, UniProt O95231 78-163, R121Q).
T1 sequence: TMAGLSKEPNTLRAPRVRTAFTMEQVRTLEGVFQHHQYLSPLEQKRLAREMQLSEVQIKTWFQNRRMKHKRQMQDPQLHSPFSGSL

Assay [2] has as its target HOXC9 (Homo sapiens, UniProt P31274 178-260, K195R).
Assay [3] deals with T2, VENTX (Homo sapiens, UniProt O95231 78-163).
T2 sequence: T1 sequence with Q44R

The target of assay [4] is T3, VENTX (Homo sapiens, UniProt O95231 78-163, Y115F).
T3 sequence: T1 sequence with Y38F, Q44R

The target of assay [5] is HOXC9 (Homo sapiens, UniProt P31274 178-260).
The next assay deals with PITX2 (Homo sapiens, UniProt Q99697 72-157).
The target in assay [6] is HOXC9 (Homo sapiens, UniProt P31274 178-260, R193K).
Assay [7] concerns the target HOXC9 (Homo sapiens, UniProt P31274 178-260, R222W).
Assay [8] concerns the target HOXB9 (Homo sapiens, UniProt P17482 171-250, T197M).
The target of assay [9] is T4, PAX4 (Homo sapiens, UniProt O43316 9-242, R200K).
T4 sequence: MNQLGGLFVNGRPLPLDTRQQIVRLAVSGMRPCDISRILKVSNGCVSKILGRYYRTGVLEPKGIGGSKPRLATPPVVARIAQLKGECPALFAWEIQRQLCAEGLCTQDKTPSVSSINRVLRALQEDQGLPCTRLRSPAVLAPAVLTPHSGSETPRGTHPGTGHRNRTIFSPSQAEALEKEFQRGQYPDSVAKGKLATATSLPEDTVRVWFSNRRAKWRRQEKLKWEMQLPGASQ

In assay [10] the target is PRRX1 (Homo sapiens, UniProt P54821 80-166, F113S).
For assay [11], the target named is T5, PAX4 (Homo sapiens, UniProt O43316 9-242).
T5 sequence: T4 sequence with K192R

For assay [12], the target named is HOXB9 (Homo sapiens, UniProt P17482 171-250).
The target of assay [13] is ALX1 (Homo sapiens, UniProt Q15699 118-204, L144V).
Assay [14] concerns the target ALX3 (Homo sapiens, UniProt O95076 139-225, N203Q).
For assay [15], the target named is T6, PAX4 (Homo sapiens, UniProt O43316 9-242, R200Q).
T6 sequence: T4 sequence with K192Q

In assay [16] the target is ALX1 (Homo sapiens, UniProt Q15699 118-204, L144R).
The target of assay [17] is T7, PAX4 (Homo sapiens, UniProt O43316 9-242, F177V).
T7 sequence: T4 sequence with F169V, K192R

Assay [18] addresses ALX3 (Homo sapiens, UniProt O95076 139-225).
Assay [19] addresses T8, PAX4 (Homo sapiens, UniProt O43316 9-242, F177Y).
T8 sequence: T4 sequence with F169Y, K192R

For assay [20], the target named is ALX3 (Homo sapiens, UniProt O95076 139-225, L168Q).
Assay [21] concerns the target HOXB9 (Homo sapiens, UniProt P17482 171-250, R186Q).
Assay [22] concerns the target ALX3 (Homo sapiens, UniProt O95076 139-225, L168V).
Assay [23] concerns the target T9, PAX4 (Homo sapiens, UniProt O43316 9-242, R227W).
T9 sequence: T4 sequence with K192R, R219W

Assay [24] deals with ALX1 (Homo sapiens, UniProt Q15699 118-204).
Assay [25] deals with ALX3 (Homo sapiens, UniProt O95076 139-225, N203S).
Assay [26] deals with PRRX1 (Homo sapiens, UniProt P54821 80-166).
In assay [27] the target is VAX1 (Homo sapiens, UniProt Q5SQQ9 86-172).
Assay [28] has as its target VAX1 (Homo sapiens, UniProt Q5SQQ9 86-172, T142I).
The target in assay [29] is VAX1 (Homo sapiens, UniProt Q5SQQ9 86-172, K157R).

Numbering of substitutions follows the chain as printed.

ALX3 (Homo sapiens, UniProt O95076 139-225, N203Q), sequence (O95076 139-225 N203Q): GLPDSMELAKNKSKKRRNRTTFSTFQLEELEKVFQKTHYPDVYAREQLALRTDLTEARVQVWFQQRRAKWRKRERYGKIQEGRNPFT
ALX3 (Homo sapiens, UniProt O95076 139-225, L168V), sequence (O95076 139-225 L168V): as the sequence (O95076 139-225 N203Q) above, with L30V, Q65N counted along it
ALX3 (Homo sapiens, UniProt O95076 139-225, L168Q), sequence (O95076 139-225 L168Q): as the sequence (O95076 139-225 N203Q) above, with L30Q, Q65N counted along it
ALX3 (Homo sapiens, UniProt O95076 139-225), sequence (O95076 139-225): as the sequence (O95076 139-225 N203Q) above, with Q65N counted along it
HOXB9 (Homo sapiens, UniProt P17482 171-250, R186Q), sequence (P17482 171-250 R186Q): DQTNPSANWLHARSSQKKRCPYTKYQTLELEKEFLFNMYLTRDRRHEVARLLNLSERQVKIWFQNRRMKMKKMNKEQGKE
ALX3 (Homo sapiens, UniProt O95076 139-225, N203S), sequence (O95076 139-225 N203S): as the sequence (O95076 139-225 N203Q) above, with Q65S counted along it
HOXB9 (Homo sapiens, UniProt P17482 171-250, T197M), sequence (P17482 171-250 T197M): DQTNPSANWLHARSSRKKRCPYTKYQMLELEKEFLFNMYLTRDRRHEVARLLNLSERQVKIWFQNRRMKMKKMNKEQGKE
HOXB9 (Homo sapiens, UniProt P17482 171-250), sequence (P17482 171-250): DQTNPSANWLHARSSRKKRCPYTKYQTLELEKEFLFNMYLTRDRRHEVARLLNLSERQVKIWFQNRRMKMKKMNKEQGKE
HOXC9 (Homo sapiens, UniProt P31274 178-260, R193K), sequence (P31274 178-260 R193K): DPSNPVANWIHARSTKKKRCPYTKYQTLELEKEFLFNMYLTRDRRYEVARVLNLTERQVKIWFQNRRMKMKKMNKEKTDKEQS
HOXC9 (Homo sapiens, UniProt P31274 178-260, K195R), sequence (P31274 178-260 K195R): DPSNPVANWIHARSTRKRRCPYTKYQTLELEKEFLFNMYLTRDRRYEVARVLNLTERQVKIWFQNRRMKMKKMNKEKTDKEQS
HOXC9 (Homo sapiens, UniProt P31274 178-260), sequence (P31274 178-260): as the sequence (P31274 178-260 R193K) above, with K16R counted along it
HOXC9 (Homo sapiens, UniProt P31274 178-260, R222W), sequence (P31274 178-260 R222W): as the sequence (P31274 178-260 R193K) above, with K16R, R45W counted along it
ALX1 (Homo sapiens, UniProt Q15699 118-204), sequence (Q15699 118-204): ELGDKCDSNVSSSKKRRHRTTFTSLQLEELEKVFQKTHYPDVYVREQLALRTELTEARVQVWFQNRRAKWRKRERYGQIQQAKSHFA
VAX1 (Homo sapiens, UniProt Q5SQQ9 86-172, K157R), sequence (Q5SQQ9 86-172 K157R): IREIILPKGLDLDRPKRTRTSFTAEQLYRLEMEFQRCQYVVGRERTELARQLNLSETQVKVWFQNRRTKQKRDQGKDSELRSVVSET
PRRX1 (Homo sapiens, UniProt P54821 80-166), sequence (P54821 80-166): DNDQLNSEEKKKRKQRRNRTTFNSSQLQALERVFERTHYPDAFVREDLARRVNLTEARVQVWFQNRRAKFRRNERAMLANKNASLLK
ALX1 (Homo sapiens, UniProt Q15699 118-204, L144R), sequence (Q15699 118-204 L144R): as the sequence (Q15699 118-204) above, with L27R counted along it
ALX1 (Homo sapiens, UniProt Q15699 118-204, L144V), sequence (Q15699 118-204 L144V): as the sequence (Q15699 118-204) above, with L27V counted along it
VAX1 (Homo sapiens, UniProt Q5SQQ9 86-172), sequence (Q5SQQ9 86-172): as the sequence (Q5SQQ9 86-172 K157R) above, with R72K counted along it
PRRX1 (Homo sapiens, UniProt P54821 80-166, F113S), sequence (P54821 80-166 F113S): as the sequence (P54821 80-166) above, with F34S counted along it
VAX1 (Homo sapiens, UniProt Q5SQQ9 86-172, T142I), sequence (Q5SQQ9 86-172 T142I): as the sequence (Q5SQQ9 86-172 K157R) above, with T57I, R72K counted along it

With CGGGCACG, the binding signal in the assay with VENTX [1] is 7.97 upbm affinity estimate (log intensity, higher = more binding, comparable within an allelic series); with HOXC9 [2] it was 9.61 upbm affinity estimate (log intensity, higher = more binding, comparable within an allelic series); in the assay with VENTX [3], 7.98 upbm affinity estimate (log intensity, higher = more binding, comparable within an allelic series); in the assay with VENTX [4], 8.07 upbm affinity estimate (log intensity, higher = more binding, comparable within an allelic series); with HOXC9 [5], 9.57 upbm affinity estimate (log intensity, higher = more binding, comparable within an allelic series); in the assay with PITX2 it was 8.22 upbm affinity estimate (log intensity, higher = more binding, comparable within an allelic series). Also, the binding signal with HOXC9 [6] is 9.49 upbm affinity estimate (log intensity, higher = more binding, comparable within an allelic series); in the assay with HOXC9 [7] it was 9.66 upbm affinity estimate (log intensity, higher = more binding, comparable within an allelic series).

For the sequence GCCGCAGC, the binding signal is 8.08 upbm affinity estimate (log intensity, higher = more binding, comparable within an allelic series) with VENTX [1]; 8.46 upbm affinity estimate (log intensity, higher = more binding, comparable within an allelic series) in the assay with HOXB9 [8]; 8.11 upbm affinity estimate (log intensity, higher = more binding, comparable within an allelic series) with VENTX [3]; 9.27 upbm affinity estimate (log intensity, higher = more binding, comparable within an allelic series) with PAX4 [9]; 9.25 upbm affinity estimate (log intensity, higher = more binding, comparable within an allelic series) with PRRX1 [10]; 8.14 upbm affinity estimate (log intensity, higher = more binding, comparable within an allelic series) in the assay with VENTX [4]. The binding signal is 9.2 upbm affinity estimate (log intensity, higher = more binding, comparable within an allelic series) with PAX4 [11]; 8.33 upbm affinity estimate (log intensity, higher = more binding, comparable within an allelic series) with HOXB9 [12]; 6.7 upbm affinity estimate (log intensity, higher = more binding, comparable within an allelic series) with ALX1 [13]; 7.73 upbm affinity estimate (log intensity, higher = more binding, comparable within an allelic series) in the assay with ALX3 [14]; 9.23 upbm affinity estimate (log intensity, higher = more binding, comparable within an allelic series) with PAX4 [15]; 6.73 upbm affinity estimate (log intensity, higher = more binding, comparable within an allelic series) with ALX1 [16]. The binding signal with PAX4 [17] is 9.18 upbm affinity estimate (log intensity, higher = more binding, comparable within an allelic series); with ALX3 [18], 7.89 upbm affinity estimate (log intensity, higher = more binding, comparable within an allelic series); with PAX4 [19], 9.21 upbm affinity estimate (log intensity, higher = more binding, comparable within an allelic series); with ALX3 [20] it was 7.75 upbm affinity estimate (log intensity, higher = more binding, comparable within an allelic series); with HOXB9 [21], 8.46 upbm affinity estimate (log intensity, higher = more binding, comparable within an allelic series); in the assay with ALX3 [22], 7.74 upbm affinity estimate (log intensity, higher = more binding, comparable within an allelic series). Further, the binding signal in the assay with PAX4 [23] was 9.18 upbm affinity estimate (log intensity, higher = more binding, comparable within an allelic series); with ALX1 [24] it was 6.7 upbm affinity estimate (log intensity, higher = more binding, comparable within an allelic series); with ALX3 [25] it was 7.75 upbm affinity estimate (log intensity, higher = more binding, comparable within an allelic series); in the assay with PRRX1 [26] it was 9.47 upbm affinity estimate (log intensity, higher = more binding, comparable within an allelic series).

As for CGAGCGAC, the binding signal with VENTX [1] was 8.03 upbm affinity estimate (log intensity, higher = more binding, comparable within an allelic series); with HOXB9 [8] it was 8.47 upbm affinity estimate (log intensity, higher = more binding, comparable within an allelic series); in the assay with HOXC9 [2] it was 9.58 upbm affinity estimate (log intensity, higher = more binding, comparable within an allelic series); with VENTX [3], 7.84 upbm affinity estimate (log intensity, higher = more binding, comparable within an allelic series); with VENTX [4], 8.14 upbm affinity estimate (log intensity, higher = more binding, comparable within an allelic series); with HOXB9 [12], 8.38 upbm affinity estimate (log intensity, higher = more binding, comparable within an allelic series). Moreover, the binding signal in the assay with HOXC9 [5] was 9.72 upbm affinity estimate (log intensity, higher = more binding, comparable within an allelic series); with ALX3 [14], 7.8 upbm affinity estimate (log intensity, higher = more binding, comparable within an allelic series); in the assay with HOXC9 [6] it was 9.67 upbm affinity estimate (log intensity, higher = more binding, comparable within an allelic series); in the assay with ALX3 [18], 7.63 upbm affinity estimate (log intensity, higher = more binding, comparable within an allelic series); with VAX1 [27], 7.11 upbm affinity estimate (log intensity, higher = more binding, comparable within an allelic series); with ALX3 [20], 7.78 upbm affinity estimate (log intensity, higher = more binding, comparable within an allelic series). The binding signal is 8.41 upbm affinity estimate (log intensity, higher = more binding, comparable within an allelic series) with HOXB9 [21]; 9.73 upbm affinity estimate (log intensity, higher = more binding, comparable within an allelic series) in the assay with HOXC9 [7]; 7.74 upbm affinity estimate (log intensity, higher = more binding, comparable within an allelic series) with ALX3 [22]; 7.15 upbm affinity estimate (log intensity, higher = more binding, comparable within an allelic series) in the assay with VAX1 [28]; 7.82 upbm affinity estimate (log intensity, higher = more binding, comparable within an allelic series) with ALX3 [25]; 7.05 upbm affinity estimate (log intensity, higher = more binding, comparable within an allelic series) with VAX1 [29].
